mIDH1 inhibitor: inhibitors of human mutant IDH1 R132H | O75874 | IDH1-R132H enzyme, NADPH consumption, diaphorase/resazurin fluorescence | Potency, µM (titrated, usually from 76.6 µM), for the others: top-dose activity change, negative = inhibition, most hits filed as inhibitors | hit rate 0.093% among 390,000 | AID 602179; further: potency means the concentration at half of the fitted maximal effect; on the % scale 0 is the no-effect control and ±100 the full control effect; nearly all actives have a fitted effect of over 65% in size
Target sequence (O75874 whole entry R132H, stated change not applied): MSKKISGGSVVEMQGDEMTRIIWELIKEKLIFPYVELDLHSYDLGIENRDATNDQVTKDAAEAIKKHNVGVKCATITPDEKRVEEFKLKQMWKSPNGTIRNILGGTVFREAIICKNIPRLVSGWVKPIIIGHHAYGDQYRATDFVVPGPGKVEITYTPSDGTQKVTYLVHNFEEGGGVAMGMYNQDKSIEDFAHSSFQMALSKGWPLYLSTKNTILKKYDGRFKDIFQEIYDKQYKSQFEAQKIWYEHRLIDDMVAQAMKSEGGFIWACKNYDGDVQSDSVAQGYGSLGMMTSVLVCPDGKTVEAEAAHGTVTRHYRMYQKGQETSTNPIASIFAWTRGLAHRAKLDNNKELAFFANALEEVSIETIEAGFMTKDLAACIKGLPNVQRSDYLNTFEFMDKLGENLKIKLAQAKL
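IDH1-R132H (0.5 ug/mL) preincubated 30 min with compound, then NADPH (0.016 mM) and alpha-KG (2 mM) added; 80 min at RT, pH 7.5. Remaining NADPH coupled via diaphorase/resazurin to fluorescence (540/590 nm); concentration-response curves normalized to no-enzyme control.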
A549 viability: A549 cytotoxicity, counter-screen for Nrf2 inhibitors | A549 ARE-Fluc cells, CellTiter-Fluor viability, 18-24 h | Potency, µM (titrated, usually from 46 µM), without a hit: at the highest dose activity change, negative = cytotoxicity, hits mostly inhibitors | hit rate 0.16% among 390,000 | AID 504648; further: potency means the concentration at half of the fitted maximal effect; on the % scale 0 is the no-effect control and ±100 the full control effect
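A549 ARE-Fluc cells in 5% FBS OPTI-MEM, 5000 cells/well, rested 2 h then exposed to compounds in concentration-response for 18-24 h at 37 °C. Viability by CellTiter-Fluor fluorescence (Ex 405/Em 525) after 30 min; luciferase luminescence (BugLite, 15 min, RT) read afterwards.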
rTrxR1 inhibitor: inhibitors of rat thioredoxin reductase 1 | O89049 | recombinant rTrxR1, NADPH fluorescence consumption, selenite substrate | hit rate 1% among 390,000 | AID 588453 | Potency, µM (titrated, usually from 114 µM), inactives show top-dose activity change, negative = inhibition, most hits filed as inhibitors; further: potency means the concentration at half of the fitted maximal effect; on the % scale 0 is the no-effect control and ±100 the full control effect; nearly all actives have a fitted effect of over 65% in size
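Rat TrxR1 (90 nM in the dispensed reagent) was pre-reduced with 400 uM NADPH for 5 min at room temperature, then incubated with compound for 15 min. After 400 uM selenite was added, NADPH fluorescence (Ex 340/Em 450 nm) was followed for 8 min.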
Nrf2 inh: blocks Nrf2 signaling; A549 ARE-Fluc reporter, luciferase luminescence, 18-24 h; Potency, µM (series often up to 46 µM), for inactives: at the top dose activity change, negative = inhibition, most hits filed as inhibitors; hit rate 2.1% among 360,000; AID 504444; further: potency means the concentration at half of the fitted maximal effect; on the % scale 0 is the no-effect control and ±100 the full control effect; nearly all actives have a fitted effect of over 60% in size
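A549 ARE_Fluc cells, 5000/well, 5% FBS OPTI-MEM; compounds in dose-response, 18-24 h at 37 °C/5% CO2; CellTiter-Fluor viability read (Ex 405/Em 525), then BugLite luciferase luminescence = Nrf2 activity.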
TrxR1 substrate: substrates of rat thioredoxin reductase 1; O89049; purified TrxR1 substrate turnover, NADPH consumption readout; Potency, µM (top dose mostly 114 µM), for inactives: at the top dose activity change, negative = substrate turnover; hit rate 0.01% among 390,000; further: potency means the concentration at half of the fitted maximal effect; on the % scale 0 is the no-effect control and ±100 the full control effect; nearly all actives have a fitted effect of over 50% in size
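Rat TrxR1, dispensed at 90 nM, was prereduced with 400 uM NADPH (final) for 5 min at ~22 deg C, then incubated with compound 15 min before 400 uM selenite. A first-read NADPH fluorescence drop versus no-compound background flagged substrates.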
Mito fusion yeast: mitochondrial division inhibition or fusion activation. S. cerevisiae fusion-defective mutant growth rescue, CellTiterGlo 48 h. AID 485298. hit rate 0.23% among 320,000. Potency, µM (titrated, usually from 46.1 µM), inactives show top-dose growth rescue (activation), actives largely listed as activators; further: potency means the concentration at half of the fitted maximal effect; % of control where 0% means no effect; nearly all actives have a fitted effect of over 45% in size
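S. cerevisiae fusion-defective temperature-sensitive mutants (e.g. fzo1-1, mgm1-5) grown 48 h at 37C in YPEG (ethanol/glycerol non-fermentable) medium with 23 nl compound per well; growth rescue read as CellTiterGlo luminescence.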
IDH1 autofl: autofluorescence interference, mutant IDH1 hit counter-screen; shares compounds with mIDH1 inhibitor; Resorufin detection reagent fluorescence interference, cell-free; inhibition of signal, % at 51.2 µM; 750 tested, under 10 active; AID 623980;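 further: 0% = wells with normal resorufin and full inhibition = wells lacking resorufin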
IDH1 WT: wild-type IDH1 (human) inhibition counterscreen | shares compounds with mIDH1 inhibitor | WT IDH1 enzyme, NADPH diaphorase/resazurin fluorescence | Potency, µM (series often up to 115 µM), for the others: at the highest dose activity change, negative = inhibition, most hits filed as inhibitors | hit rate 9% among 750 | AID 623995;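 further: potency means the concentration at half of the fitted maximal effect; 0% = full WT IDH1 enzyme control and full inhibition = no enzyme wells; nearly all actives have a fitted effect of over 55% in size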
Target sequence (O75874 whole entry, looked up): as the sequence (O75874 whole entry R132H, stated change not applied) above, with H132R counted along it
IDH1 R132H conf: confirmation of human mutant IDH1 inhibitors; IDH1 R132H enzyme, NADPH diaphorase/resazurin fluorescence; hit rate 83% among 750; shares compounds with mIDH1 inhibitor; Potency, µM (doses to about 76.6 µM), for inactives: at the top dose activity change, negative = inhibition, hits mostly inhibitors; further: potency means the concentration at half of the fitted maximal effect; nearly all actives have a fitted effect of over 50% in size
Numbers without * were called inactive; ? = inconclusive; / = not tested or not shown; [ ] = another dose, or the depositor's remark. Most compounds without a hit are left out; they make up all but 3.1% or so of the library. The call rests on the fitted dose curve; in most records, active means well fitted curve in the direction sought with a large enough effect; inconclusive means small, poorly fitted or top-dose-only effect, or another doubt; inactive means no such curve, though single readings can be large; an effect the other way counts as inactive or inconclusive.

SMILES | mIDH1 inhibitor | A549 viability | rTrxR1 inhibitor | Nrf2 inh | TrxR1 substrate | Mito fusion yeast | IDH1 autofl | IDH1 WT | IDH1 R132H conf
Cc1ccc(C(=O)CNc2ccc(Br)cc2)cc1 | -5% | -11% | 24%[57.1 µM] | 18% | 3%[57.1 µM] | -3% | / | / | /
Cc1cccc2c1c1ccc3c(c1n2C)C(=O)C=CC3=O | 40µM* | -7% | ? | -16% | 12%[57.1 µM] | -1% | 0 | 117% | 25µM*
CCCCC(NC(=O)CCc1c(C)c2cc3c4c(oc3c(C)c2oc1=O)CCCC4)C(=O)O (stereo unspecified) | 46µM* | 4% | -6% | ? | 8% | 14% | -8 | -7% | 25µM*
Clc1ccc(-c2csc(NNC3=NCCCCC3)n2)cc1 | ? | -20% | -1%[57.1 µM] | 2% | 9%[57.1 µM] | -7% | 0 | ? | 45µM*
Cc1cccc(NC(=O)COc2ccc(/C=C\c3[nH]c(=O)[nH]c(=O)c3[N+](=O)[O-])cc2)c1 | 52µM* | 0% | -15%[57.1 µM] | 4% | -5%[57.1 µM] | -2% | 11 | ? | 32µM*
O=C(O)CCN1C(=O)/C(=C2\C(=O)N(Cc3ccc(F)cc3)c3ccccc32)SC1=S | 9.3µM* | -22% | -1% | -12% | -6% | -5% | -1 | -12% | 4µM*
O=c1[nH]c(/C=C/c2ccc([N+](=O)[O-])cc2)c([N+](=O)[O-])c(=O)[nH]1 | 46µM* | -7% | -14% | 4% | -10% | 5% | 7 | -9% | 32µM*
Cc1ccc(OCC(=O)Nc2cccc(OCc3cc(=O)n4ccccc4n3)c2)cc1C | 1% | -3% | 28%[57.1 µM] | / | 19%[57.1 µM] | / | / | / | /
COc1ccc(/C=C/c2ccc3ccccc3n2)cc1OC | / | / | -7% | / | 60% | / | / | / | /
CC1=C(C(=O)Nc2ccccc2C)C(c2sccc2C)n2ncnc2N1 (stereo unspecified) | -11% | 14% | 11%[57.1 µM] | / | -3%[57.1 µM] | / | / | / | /
O=C(NCc1ccccc1)C1(C(F)(F)F)C/C(=C/Cc2ccccc2)CCCO1 (stereo unspecified) | / | -7% | -11% | -9% | -8% | / | / | / | /
Cc1ccc(-n2nc(C(=O)Nc3ccc(C)c(F)c3)c3c4ccccc4n(C)c3c2=O)cc1 | / | 4% | 19% | 15% | -2% | / | / | / | /
CC1CN(C(=O)c2ccc(NS(=O)(=O)c3ccc(C(C)(C)C)cc3)cc2)CC(C)O1 (stereo unspecified) | ? | 0% | 10% | -13% | 7% | -2% | -9 | 7% | 35µM*
CNc1ccc(C=O)cc1Br | / | / | 2% | / | -8% | / | / | / | /
NS(=O)(=O)c1ccc(N2N=C(c3ccc(Br)cc3)CC2c2ccc(F)cc2)cc1 (stereo unspecified) | ? | ? | 95%[57.1 µM] | 18µM* | 400%[57.1 µM] | -10% | 0 | 2% | ?
CCOC(=O)c1c(-c2ccc(C)o2)csc1NC(=O)CN(C)CC(=O)Nc1ccc(C)cc1 | ? | -27% | ? | 16µM* | 5% | -1% | -1 | -9% | 14µM*
CC(=O)Oc1ccc2c(=O)c(Oc3ccccc3[N+](=O)[O-])coc2c1 | ? | 9% | -36% | -5% | 1% | 20% | 4 | -13% | 28µM*
Cc1ccc(C(=O)N2CCc3ccccc32)o1 | ? | 7% | -16% | ? | -11% | -3% | 0 | 0% | 3%
CCc1nc(SCC(=O)N2CC(=O)Nc3ccccc32)c2c(C)c(C)sc2n1 | ? | -13% | 10% | ? | 1% | -2% | 7 | 2% | 32µM*
OCCN(CCO)c1ccc(C(c2ccccc2Cl)c2ccc(N(CCO)CCO)cc2Cl)c(Cl)c1 | 18µM* | -19% | 13% | ? | 3% | -2% | 5 | 40µM* | 13µM*
CCCN1C(=O)c2[nH]nc(-c3cc(Cl)c(C)cc3O)c2C1c1ccc(O)c(OC)c1 (stereo unspecified) | 26µM* | 6% | 21%[57.1 µM] | 0% | 2%[57.1 µM] | 10% | 11 | ? | 28µM*
O=C(c1ccc2c(c1)N(Cc1ccccc1)C(=O)c1ccccc1S2=O)N1CCC(Cc2ccccc2)CC1 (stereo unspecified) | 6% | -22% | 39% | ? | 3% | / | / | / | /
Cc1ccc(C)c(NC(=S)NNC(=O)c2csc3c2CCCC3)c1 | 5% | 0% | -9% | / | -1% | -6% | / | / | /
Cn1cnc(S(=O)(=O)N2CCC(C(=O)NCc3ccc(Cl)cc3)CC2)c1 | -8% | 3% | 2%[57.1 µM] | / | -5%[57.1 µM] | / | / | / | /
CCOC(=O)c1ccccc1NC(=O)c1cn(CC(C)C)c(=O)c2cc(OC)c(OC)cc12 | 45µM* | -12% | 14% | -10%[9.27 µM] | 9%[2.29 µM] | / | -7 | 1% | 14µM*
O=S(=O)(Nc1cccc2cccnc12)c1ccccc1O | / | -1% | / | ? | / | / | / | / | /
COc1ccc(S(=O)(=O)N(C)c2ccc(C(=O)N3CCN(C)CC3)cc2)cc1 | 2% | 1% | -6% | -10% | -1% | -1% | / | / | /
Cc1ccc2nc(CN3CCN(C(=O)Nc4cccc(C)c4C)CC3)oc2c1 | -5% | 2% | 3%[57.1 µM] | / | 2%[57.1 µM] | / | / | / | /
CC(C)(C)C1CCc2sc(-c3nnc(CCl)o3)cc2C1 (stereo unspecified) | 52µM* | 8% | -6% | 10% | 6% | -28% | 7 | -18% | 40µM*
